Assay results: the supplement of paper PMC4709259
Structures can show the parent of a compound that is named as a salt. ± gives the standard deviation.

How the values were obtained:
Jurkat [1] = test: mean cell size (FSC-A) relative to DMSO control (fraction of control); higher = larger cells; settings: 48 h
In short: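 Jurkat cells at 600 cells/µl were incubated for 1 h and then treated for 48h with the Enzo Screen-Well FDA Approved Drug Library v2.0 at 25µM, with DMSO at 0.9% (v/v) final. Compounds that reduced counts below 20% of controls were retested in 10-fold dilutions down to 25nM. Cell count and mean cell size, taken as forward scatter area, were measured by flow cytometry relative to solvent-only controls. Each plate carried 6-12 controls, and values are means of 3 biological replicates.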

Jurkat [2] = test: cell count relative to DMSO control (fraction of control); higher = more cells (less growth inhibition); settings: 48 h

Row | SMILES | mean cell size (Jurkat [1]) | cell count (Jurkat [2])
1 | NC1=NCC2c3ccccc3Cc3ccccc3N12 (configuration not stated) [Epinastine·HCl] (concentration: 25 µM) | 0.951 ± 0.014 | 1.06 ± 0.077
2 | CC(C)(C)NCC(O)c1ccc(O)c(CO)c1 (configuration not stated) [Salbutamol Hemisulfate] (concentration: 25 µM) | 1.01 ± 0.056 | 0.916 ± 0.11
3 | CO/N=C(\C(=O)N[C@@H]1C(=O)N2C(C(=O)OC(C)OC(C)=O)=C(COC(N)=O)CS[C@H]12)c1ccco1 (some centres not stated) [Cefuroxime Axetil] (concentration: 25 µM) | 0.99 ± 0.028 | 0.895 ± 0.057
4 | COC(=O)N[C@H](C(=O)N[C@@H](Cc1ccccc1)[C@@H](O)CN(Cc1ccc(-c2ccccn2)cc1)NC(=O)[C@@H](NC(=O)OC)C(C)(C)C)C(C)(C)C [Atazanavir] (concentration: 25 µM) | 1.04 ± 0.052 | 0.658 ± 0.054
5 | CCCCC1=NC2(CCCC2)C(=O)N1Cc1ccc(-c2ccccc2-c2nnn[nH]2)cc1 [Irbesartan] (concentration: 25 µM) | 0.959 ± 0.06 | 0.401 ± 0.013
6 | O=C(O)COCCN1CCN(C(c2ccccc2)c2ccc(Cl)cc2)CC1 (configuration not stated) [Cetirizine 2HCl] (concentration: 25 µM) | 0.962 ± 0.032 | 1.01 ± 0.12
7 | CC(=O)OC[C@H]1O[C@@H]([S-])[C@H](OC(C)=O)[C@@H](OC(C)=O)[C@@H]1OC(C)=O.CCP(CC)CC.[Au+] [Auranofin] (concentration: 250 nM) | 0.9833 ± 0.0086 | 0.762 ± 0.058
8 | CCC(C)(C)C(=O)O[C@H]1C[C@@H](C)C=C2C=C[C@H](C)[C@H](CC[C@@H]3C[C@@H](O)CC(=O)O3)[C@H]21 [Simvastatin] (concentration: 25 µM) | 1.05 ± 0.054 | 0.698 ± 0.029
9 | CC=CC(=O)N(CC)c1ccccc1C [Crotamiton] (concentration: 25 µM) | 0.972 ± 0.034 | 0.809 ± 0.17
10 | CC(C)C(=O)OCC(=O)[C@@]12O[C@H](C3CCCCC3)O[C@@H]1C[C@H]1[C@@H]3CCC4=CC(=O)C=C[C@]4(C)[C@H]3[C@@H](O)C[C@@]12C [Ciclesonide] (concentration: 2.5 µM) | 0.9714 ± 0.0087 | 0.838 ± 0.08
11 | CCN(CC)CCNC(=O)c1ccc(N)cc1 [Procainamide·HCl] (concentration: 25 µM) | 1.03 ± 0.025 | 0.935 ± 0.17
12 | CN(CCOc1ccc(CC2SC(=O)NC2=O)cc1)c1ccccn1 (configuration not stated) [Rosiglitazone] (concentration: 25 µM) | 0.996 ± 0.063 | 0.718 ± 0.069
13 | CC(=O)Nc1ccc(O)cc1 [Acetaminophen] (concentration: 25 µM) | 1.03 ± 0.037 | 0.891 ± 0.031
14 | CC(=O)OC(C)C[N+](C)(C)C (configuration not stated) [Methacholine Chloride] (concentration: 25 µM) | 1.05 ± 0.022 | 0.921 ± 0.049
15 | c1ccc2c(c1)CCCC2C1=NCCN1 (configuration not stated) [Tetrahydrozoline·HCl] (concentration: 25 µM) | 0.9443 ± 0.007 | 1.16 ± 0.094
16 | O=C1[C@H](CC[C@H](O)c2ccc(F)cc2)[C@@H](c2ccc(O)cc2)N1c1ccc(F)cc1 [Ezetimibe] (concentration: 25 µM) | 1.03 ± 0.022 | 0.639 ± 0.061
17 | CN(C)CC(c1ccc(O)cc1)C1(O)CCCCC1 (configuration not stated) [Desvenlafaxine Succinate Hydrate] (concentration: 25 µM) | 0.993 ± 0.027 | 0.64 ± 0.09
18 | CCCCN1C[C@H](O)[C@@H](O)[C@H](O)[C@H]1CO [Miglustat (N-Butyldeoxynojirimycin·HCl)] (concentration: 25 µM) | 0.9757 ± 0.0093 | 0.81 ± 0.045
19 | CN(C)c1nc(N(C)C)nc(N(C)C)n1 [Altretamine] (concentration: 25 µM) | 0.945 ± 0.019 | 0.555 ± 0.077
20 | C[C@]12C=CC(=O)C=C1CC[C@@H]1[C@@H]2[C@@H](O)C[C@@]2(C)[C@H]1CC[C@]2(O)C(=O)CO [Prednisolone] (concentration: 25 µM) | 0.979 ± 0.017 | 0.836 ± 0.14
21 | C[C@]12CC[C@@H]3c4ccc(O)cc4C[C@@H](CCCCCCCCC[S+]([O-])CCCC(F)(F)C(F)(F)F)[C@H]3[C@@H]1CC[C@@H]2O (some centres not stated) [Fulvestrant] (concentration: 25 µM) | 0.942 ± 0.0098 | 0.862 ± 0.061
22 | COc1cccc2c1C(=O)c1c(O)c3c(c(O)c1C2=O)C[C@@](O)(C(C)=O)C[C@@H]3O[C@H]1C[C@H](N)[C@H](O)[C@H](C)O1 [Daunorubicin·HCl] (concentration: 25 nM) | 1.04 ± 0.037 | 0.711 ± 0.11
23 | Nc1nc(=O)n([C@@H]2CS[C@H](CO)O2)cc1F [Emtricitabine] (concentration: 25 µM) | 1.03 ± 0.019 | 0.581 ± 0.14
24 | COc1ccccc1OCC(O)CN1CCN(CC(=O)Nc2c(C)cccc2C)CC1 (configuration not stated) [Ranolazine·2HCl] (concentration: 25 µM) | 0.987 ± 0.031 | 0.979 ± 0.084
25 | Cc1nccn1CC1CCc2c(c3ccccc3n2C)C1=O (configuration not stated) [Ondansetron] (concentration: 25 µM) | 0.97 ± 0.028 | 0.816 ± 0.074
26 | Cc1ccc(/C(=C\CN2CCCC2)c2cccc(/C=C/C(=O)O)n2)cc1 [Acrivastine] (concentration: 5 µM) | 1.06 ± 0.052 | 0.976 ± 0.12

Row | SMILES | mean cell size (Jurkat [1]) | cell count (Jurkat [2])
27 | CCOc1ccc2ccccc2c1C(=O)N[C@@H]1C(=O)N2[C@@H]1SC(C)(C)[C@@H]2C(=O)O [Nafcillin·Na] (concentration: 25 µM) | 0.954 ± 0.025 | 0.569 ± 0.13
28 | Cc1cnc(C(=O)NCCc2ccc(S(=O)(=O)NC(=O)NC3CCCCC3)cc2)cn1 [Glipizide] (concentration: 25 µM) | 1.09 ± 0.049 | 0.612 ± 0.11
29 | Nc1ccc(O)c(C(=O)O)c1 [Mesalamine (5-Aminosalicylic Acid)] (concentration: 25 µM) | 0.912 ± 0.019 | 1 ± 0.046
30 | CC(=O)Nc1c(I)c(NC(C)=O)c(I)c(C(=O)O)c1I [Diatrizoate Meglumine] (concentration: 25 µM) | 0.99 ± 0.021 | 0.846 ± 0.085
31 | O=C1CN2Cc3c(ccc(Cl)c3Cl)N=C2N1 [Anagrelide] (concentration: 25 µM) | 1 ± 0.023 | 0.696 ± 0.12
32 | CC=CC1=C(C(=O)O)N2C(=O)[C@@H](NC(=O)[C@H](N)c3ccc(O)cc3)[C@H]2SC1 [Cefprozil] (concentration: 25 µM) | 0.951 ± 0.035 | 1.06 ± 0.035
33 | OCc1cc(C(O)CNCCCCCCOCCCCc2ccccc2)ccc1O (configuration not stated) [Salmeterol] (concentration: 25 µM) | 0.927 ± 0.023 | 0.669 ± 0.042
34 | C=C1/C(=C\C=C2/CCC[C@]3(C)[C@@H]([C@H](C)CCCC(C)(C)O)CC[C@@H]23)C[C@@H](O)C[C@@H]1O [Calcitriol] (concentration: 25 µM) | 0.8848 ± 0.0063 | 0.893 ± 0.088
35 | CO[C@H]1C[C@@H]2CC[C@@H](C)[C@@](O)(O2)C(=O)C(=O)N2CCCC[C@H]2C(=O)O[C@H]([C@H](C)C[C@@H]2CC[C@@H](OCCO)[C@H](OC)C2)CC(=O)[C@H](C)/C=C(\C)[C@@H](O)[C@@H](OC)C(=O)[C@H](C)C[C@H](C)/C=C/C=C/C=C/1C [Everolimus] (concentration: 2.5 µM) | 0.761 ± 0.015 | 0.552 ± 0.072
36 | Oc1ncnc2[nH]ncc12 [Allopurinol] (concentration: 25 µM) | 0.965 ± 0.013 | 0.701 ± 0.13
37 | CCCN[C@H]1CCc2nc(N)sc2C1 [Pramipexole Dihydrochloride Monohydrate] (concentration: 25 µM) | 1 ± 0.037 | 0.631 ± 0.011
38 | CCCCCOC(=O)Nc1nc(=O)n([C@@H]2O[C@H](C)[C@@H](O)[C@H]2O)cc1F [Capecitabine] (concentration: 25 µM) | 0.957 ± 0.019 | 1.01 ± 0.091
39 | CC(C)(C)NC[C@H](O)COc1nsnc1N1CCOCC1 [(S)-Timolol Maleate] (concentration: 25 µM) | 0.963 ± 0.034 | 0.967 ± 0.15
40 | NS(=O)(=O)c1cc(C(=O)O)c(NCc2ccco2)cc1Cl [Furosemide] (concentration: 25 µM) | 0.932 ± 0.034 | 0.249 ± 0.11
41 | CC(=O)N[C@@H](CS)C(=O)O [Acetylcysteine] (concentration: 25 µM) | 1.02 ± 0.059 | 0.772 ± 0.059
42 | COc1c(N2C[C@@H]3CCCN[C@@H]3C2)c(F)cc2c(=O)c(C(=O)O)cn(C3CC3)c12 [Moxifloxacin·HCl] (concentration: 25 µM) | 0.919 ± 0.01 | 0.632 ± 0.14
43 | COc1cc(C(=O)NS(=O)(=O)c2ccccc2C)ccc1Cc1cn(C)c2ccc(NC(=O)OC3CCCC3)cc12 [Zafirlukast] (concentration: 25 µM) | 0.959 ± 0.06 | 0.381 ± 0.062
44 | Nc1ccn([C@@H]2O[C@H](CO)[C@@H](O)[C@@H]2O)c(=O)n1 [Cytarabine] (concentration: 25 nM) | 1.18 ± 0.05 | 0.297 ± 0.088
45 | Cn1cnc([N+](=O)[O-])c1Sc1ncnc2[nH]cnc12 [Azathioprine] (concentration: 25 µM) | 1.02 ± 0.036 | 0.782 ± 0.088
46 | CCC[C@@H]1C[C@@H](C(=O)N[C@@H]([C@H]2O[C@H](SC)[C@H](O)[C@@H](O)[C@H]2O)[C@@H](C)O)N(C)C1 [Lincomycin·HCl] (concentration: 25 µM) | 1.1 ± 0.045 | 0.754 ± 0.11
47 | CC(C)Cn1cnc2c(N)nc3ccccc3c21 [Imiquimod] (concentration: 25 µM) | 0.936 ± 0.018 | 0.44 ± 0.15
48 | O=C(O)[C@H]1/C(=C/CO)O[C@@H]2CC(=O)N21 [Clavulanate Potassium] (concentration: 25 µM) | 0.994 ± 0.011 | 0.787 ± 0.095
49 | C#C[C@]1(O)CC[C@H]2[C@@H]3CCc4cc(O)ccc4[C@H]3CC[C@@]21C [Ethinyl Estradiol] (concentration: 25 µM) | 1.22 ± 0.075 | 0.263 ± 0.035
50 | CNC[C@H](O)c1ccc(O)c(O)c1 [Epinephrine (L-(-)-Epinephrine-(+)-Bitartrate)] (concentration: 25 µM) | 0.959 ± 0.053 | 0.855 ± 0.14
51 | OC(c1cc(C(F)(F)F)nc2c(C(F)(F)F)cccc12)C1CCCCN1 (configuration not stated) [Mefloquine·HCl] (concentration: 2.5 µM) | 0.9935 ± 0.0057 | 0.813 ± 0.087
